What all share (experiment): NCI-60 one-dose screen, 48 h (100 = growth as untreated, 0 = no growth, -100 = all killed)
Common to all, as to details: 10 µM unless noted

In assay [1] the test system is T-47D breast.
The test system of assay [2] is BT-549 breast.
In assay [3] the test system is MDA-MB-435 melanoma.
The subject of assay [4] is SW-620 colon.
Assay [5] has as its system MCF7 breast.
Assay [6] concerns HCT-116 colon.
The test system of assay [7] is HCC-2998 colon.
In assay [8] the test system is KM12 colon.

SMILES strings stand for the structures. This is part of a sample that, as a whole, favours compounds with a hit. Of some 83,000 tested, about 20% had one in any assay.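 Single-concentration screen, 48 h exposure, 96-well plates. Endpoint: percent growth. Below 10 = active.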 Values without a mark were called inactive. Activity calls are given as the source filed them.

For the molecule `O=C(c1nc2ccccc2[nH]1)C1C(c2ccc(Cl)cc2)C2CC3CCCC[C@H]3N2[C@@]12C(=O)Nc1cc(Cl)ccc12` (stereo not given in full), the growth in assay [1] was 24.8%; in assay [2], 80.8%; in assay [3] it was 24.8%; in assay [4], 33.2%; in assay [5], 17.3%; in assay [6], 23.4%. Further, the growth is 52% in assay [7] and 45.8% in assay [8].
For the molecule `O=C(O)c1ccc(NCc2cn(-c3ccc(C(F)(F)F)cc3)nc2-c2ccc(C(=O)O)cc2)cc1`, the growth in assay [1] is 100%; in assay [2], 108%; in assay [3], 102%; in assay [4], 110%; in assay [5], 96%; in assay [6], 109%. Moreover, the results for the growth in assay [7] and in assay [8] were 107% and 104%, respectively.
`CC(=O)N1c2ccccc2NC2=C(C(=O)NC2(C)C)C1c1ccco1` (stereo not given): the growth is 110% in assay [1]; 86% in assay [2]; -19.1% (active) in assay [3]; 81.1% in assay [4]; 37.9% in assay [5]; 87.8% in assay [6]. The growth is 88.1% in assay [7] and 51.2% in assay [8].
In the case of `CCOC(=O)c1ccc2c(c1)ncn2-c1ccc(NC(=O)Nc2cccc(C)c2)cc1`, the growth in assay [1] was 31.2%; in assay [2], 115%; in assay [3], 77.6%; in assay [4] it was 81.6%; in assay [5], 54.7%; in assay [6], 57.2%. Moreover, the growth in assay [7] was 90.6%; in assay [8] it was 27.7%.
For `CCCCOc1ccc(/C(C)=N/Nc2cc(C)nc3ccc(Br)cc23)cc1`, the growth in assay [1] was 85.5%; in assay [2], 107%; in assay [3] it was 92.8%; in assay [4], 5.89% (active); in assay [5], 21.3%; in assay [6], 27.7%. Moreover, the growth in assay [7] was 45.8%; in assay [8] it was 62.9%.
On to `COc1cc(/C=C\c2cc(OC)c(OC)c(OC)c2)cc(N)c1OC`, for which the growth in assay [1] is 82.8%; in assay [2], 75.9%; in assay [3], 1.87% (active); in assay [4], 75%; in assay [5], 85.4%; in assay [6], 79.1%. Besides, the growth in assay [7] is 73.1%; in assay [8] it was 54.9%.
`COc1ccc(C(=O)CSc2nc(-c3cc(OC)ccc3OC)cc(-c3ccc(Cl)cc3)c2C#N)cc1`: the growth in assay [1] was 32.3%; in assay [2], 10.8%; in assay [3], 26%; in assay [4] it was 50.7%; in assay [5], 46.5%; in assay [6], 30.2%. Also, the growth in assay [7] was 78.3%; in assay [8] it was 48.3%.
As for `CCCCCCCCOc1ccc(/C=N/Nc2cc(C)nc3ccc(Br)cc23)cc1`, the growth was 80.9% in assay [1]; 95.6% in assay [2]; 64.7% in assay [3]; 8.02% (active) in assay [4]; 15.8% in assay [5]; 6.51% (active) in assay [6]. Moreover, the results for the growth in assay [7] and in assay [8] were 89.8% and 57%, respectively.
Regarding `COc1cc(C(=O)Nc2cc3c(cc2Oc2cc(C)cc(C)c2)C(=O)N(C)[C@@H](CC(=O)N(C)O)C(=O)N3)c(Br)c(OC)c1OC`, the growth in assay [1] was 1.62% (active); in assay [2] it was -30.2% (active); in assay [3] it was -86.2% (active); in assay [4] it was -2.61% (active); in assay [5], -14.8% (active); in assay [6], -35.5% (active). The figures for the growth in assay [7] and in assay [8] were -45.6% (active) and -28.6% (active), respectively.
As for `Cc1ccc(S(=O)(=O)Nn2c3c(cc(-c4nc5ccccc5s4)c2=O)CCCCCC3)cc1`, the growth in assay [1] was 96.4%; in assay [2], 109%; in assay [3], 103%; in assay [4], 99.6%; in assay [5], 91.3%; in assay [6] it was 98%. Also, the growth was 115% in assay [7] and 101% in assay [8].
`O=C(N/N=C/c1ccc(Oc2ccccc2)cc1)c1cnn2c1NC(c1ccccc1)C2` (stereo not given): the growth in assay [1] is 43%; in assay [2] it was 81.1%; in assay [3] it was 4.46% (active); in assay [4] it was 42.1%; in assay [5], 17.7%; in assay [6], 32.2%. In addition, the results for the growth in assay [7] and in assay [8] were 71.8% and 44.7%, respectively.
Turning to `COc1cc(CC(=O)c2ccc(O)c(OC)c2)ccc1O`, the growth in assay [1] is 89.6%; in assay [2] it was 110%; in assay [3], 112%; in assay [4] it was 102%; in assay [5] it was 96.9%; in assay [6] it was 100%. Besides, the growth in assay [7] and in assay [8] was 103% throughout.
Turning to `Cc1nnc2c(Cc3ccccc3)nc3ccccc3n12`, the growth is 92.4% in assay [1]; 91.8% in assay [2]; 93.2% in assay [3]; 97.3% in assay [4]; 97.9% in assay [5]; 93.1% in assay [6]. The growth in assay [7] was 97.8%; in assay [8] it was 97.5%.
In the case of `CC(Oc1ccc(C(=O)O)cc1C(F)(F)F)c1ccc(Oc2ccccc2)cn1` (stereo not given), the growth in assay [1] is 100%; in assay [2], 89.1%; in assay [3], 77.4%; in assay [4], 103%; in assay [5], 89.5%; in assay [6], 103%. Besides, the figures for the growth in assay [7] and in assay [8] were 108% and 92.2%, respectively.
Turning to `COc1cc2c(c(O)c1Br)C(=O)c1c(O)cc(C[C@H](C)O)cc1[C@H]2[C@H]1c2cc(C[C@H](C)O)cc(O)c2C(=O)c2c1cc(OC)c(Br)c2O`, the growth in assay [1] was 8.03% (active); in assay [2], 17.3%; in assay [3], 9.24% (active); in assay [4], 18.2%; in assay [5] it was 8.05% (active); in assay [6] it was 10.1%. For the same molecule, the growth in assay [7] was 26%; in assay [8] it was 9.13% (active).

(Values after PubChem BioAssay (NCI).)
